11 compounds from PubChem BioAssay can be followed below.

The nature of experiment [1]: compounds altering viability of human ES cells (AID 493140; call rule not given here;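 further: cells exposed to compounds for four days before counting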). As to conditions: human embryonic stem cell survival screen; stronger effect = higher value.
The nature of experiment [2]: modulation of C. elegans fzo-1 (AID 1259413; call rule not given here;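 further: fzo-1 mutant C. elegans worms in liquid wells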). As to conditions: C. elegans fzo-1 modulator screen, mean read-out; stronger effect = higher value.
A short description of experiment [3]: galactose survival enhancers in mitochondrial complex I cybrids – cell-based, galactose medium, ATP luminescence, primary screen (AID 1645843;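 active means z-score of at least 1.8 in each of two replicates, scored against plate mean and spread of sample wells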;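 further: positive z means more ATP and so rescue of galactose-driven cybrid death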). As to conditions: complex I mutant cybrid cells, 72 h, stronger effect = higher value.
A further experiment relates to F380Y/beta1. The experiment is described as follows: BK channel mutant inhibitors and activators – cell-based, U2OS BacMam, thallium flux, beta subunits, selectivity assay, profiling panel (AID 1259406).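 Further: initial slope of Thallos dye fluorescence rise after thallium is added; log ratio against the mean of 0.3% DMSO vehicle wells on the same plate.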 As to conditions: U2OS BacMam BK variants, at 30 µM.
For another experiment, the system named is F380Y/beta2Delta. The description is as above. As to conditions: U2OS BacMam BK variants, at 30 µM.
The next experiment has as its system F380Y/beta4. Described as above. As to conditions: U2OS BacMam BK variants, at 30 µM.
For experiment [4], the target named is Calcium-activated potassium channel subunit alpha-1 (Homo sapiens) + Leucine-rich repeat-containing protein 26 (Homo sapiens) (UniProt Q12791+Q2I0M4). The description is as above. As to conditions: U2OS BacMam BK variants, F380Y/Slo1WT/gamma1, at 30 µM.
Sequence of Calcium-activated potassium channel subunit alpha-1 (Homo sapiens) + Leucine-rich repeat-containing protein 26 (Homo sapiens) (Q2I0M4 whole entry, looked up, one chain of several): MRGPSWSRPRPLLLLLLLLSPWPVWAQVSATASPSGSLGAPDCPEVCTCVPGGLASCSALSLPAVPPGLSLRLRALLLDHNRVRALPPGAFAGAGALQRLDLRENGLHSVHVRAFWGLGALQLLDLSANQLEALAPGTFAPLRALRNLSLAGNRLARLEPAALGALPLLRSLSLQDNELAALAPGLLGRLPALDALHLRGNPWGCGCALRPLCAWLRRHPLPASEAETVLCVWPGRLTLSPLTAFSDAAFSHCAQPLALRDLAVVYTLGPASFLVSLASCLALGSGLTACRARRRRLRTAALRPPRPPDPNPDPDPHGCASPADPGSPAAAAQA
The subject of the next experiment is R275C. The description is as above. As to conditions: U2OS BacMam BK variants, at 30 µM.
In a further experiment the test system is R275C/beta1. The experiment is described as above. As to conditions: U2OS BacMam BK variants, at 30 µM.
The next experiment relates to R275C/beta2Delta. The description is as above. As to conditions: U2OS BacMam BK variants, at 30 µM.
The test system of another experiment is R275C/beta4. The experiment is described as above. As to conditions: U2OS BacMam BK variants, at 30 µM.
The next experiment has as its system R275C/Slo1WT/beta2. Described as above. As to conditions: U2OS BacMam BK variants, at 30 µM.
Experiment [5] concerns Neuropilin-2 / VEGF-C interaction (human). The experiment is described as follows: small molecules blocking Neuropilin-2/VEGF-C interaction – biochemical, microplate binding format, z-score (AID 743281; call rule not given here). As to conditions: microplate NRP2/VEGF-C binding assay; stronger effect = lower value.
The nature of experiment [6]: blockers of polyQ-driven CASP3 activation – cell-based (AID 1583). As to conditions: polyglutamine-induced caspase-3 activation, cell assay; stronger effect = higher value;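 tested at 10 µM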.
The nature of experiment [7]: yeast 75Q aggregation reduction – 75Q-TubU reporter (AID 1593). As to conditions: Yeast 75Q polyglutamine aggregation reporter.
Experiment [8] can be described thus: restoration of touch response, mutant HTT neurons – whole organism, C. elegans mechanosensory neurons, N-terminal huntingtin (AID 1599). As to conditions: C. elegans polyQ-huntingtin mechanosensory neurons, stronger effect = higher value.
Experiment [9] in a line: blockers of cytochrome c efflux from mitochondria – biochemical, purified mitochondria (AID 1603).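 Further: mouse liver mitochondria challenged with calcium chloride; signal normalized to the plate average as 100%.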 As to conditions: stronger effect = lower value.
The nature of experiment [10]: polyglutamine aggregate formation blockers (AID 1604). As to conditions: polyglutamine-induced protein aggregation inhibition assay; stronger effect = higher value; tested at 2.5 µM.
Experiment [11] is described as follows: glutamate transport activators, MN-1 cells, MN-1 cell line (AID 1612).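 Further: tested at 1 µM final; 0% = mean of DMSO vehicle wells on each plate; positive means more glutamate uptake than control and negative means less.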 As to conditions: MN-1 motor neuron cells, stronger effect = higher value.
Experiment [12] in a line: 75Q-TubH aggregate inhibition, S. cerevisiae, yeast (AID 1616). As to conditions: S. cerevisiae 75Q-TubH polyglutamine aggregation suppression; stronger effect = higher value.

Values joined by “and” are separate entries in the source; they are usually repeats but may differ in a detail not shown here. Equal entries are not always repeated. For some of these results: Measured potencies and affinities stand elsewhere. Active and inactive are the calls of the source.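 How the source made its calls, unless noted: active means thallium flux through the channel raised or lowered by more than 3 SD from vehicle-only wells, actives on both sides; inactive means the rest.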

Regarding `C[C@]12CCC(=O)C=C1CC[C@@H]1[C@@H]2[C@@H](O)C[C@@]2(C)[C@H]1CC[C@]2(O)C(=O)CO`, the survival in experiment [1] is 5.5 (inactive). Also, in [2], the mean signal is 278 (inactive). The z-score in experiment [3] is 0.565 (inactive) and 0.385 (inactive) and -0.22 (inactive). Moreover, the log fold change Tl+ flux is 0.0243 (inactive) in the experiment on F380Y/beta1; 0.0274 (inactive) in the experiment on F380Y/beta2Delta; 0.00205 (inactive) in the experiment on F380Y/beta4; -0.00874 (inactive) in experiment [4]; -0.0265 (inactive) with R275C; -0.0128 (inactive) in the experiment on R275C/beta1. For the same compound, the log fold change Tl+ flux was 0.0134 (inactive) with R275C/beta2Delta, -0.0399 (inactive) in the experiment with R275C/beta4 and 0.0266 (inactive) in the experiment with R275C/Slo1WT/beta2.

Take `CCCCCCCCCCC[C@@H](C[C@@H]1OC(=O)[C@H]1CCCCCC)OC(=O)[C@H](CC(C)C)NC=O`: the results for the z-score in experiment [5] and in experiment [3] were -1.43 (inactive) and 0.54 (inactive), respectively. Moreover, the mean signal in experiment [2] was 258 (inactive). Besides, the log fold change Tl+ flux in the experiment with F380Y/beta1 is 0.0468 (inactive); with F380Y/beta2Delta it was 0.0435 (inactive); in the experiment with F380Y/beta4, 0.0138 (inactive); in [4], 0.0135 (inactive); in the experiment on R275C it was -0.0306 (inactive); in the experiment with R275C/beta1, -0.0228 (inactive). Also, the values for the log fold change Tl+ flux in the experiment with R275C/beta2Delta, with R275C/beta4 and with R275C/Slo1WT/beta2 were -0.0121 (inactive), -0.0426 (inactive) and -0.00736 (inactive), respectively.

`CC(C)Oc1ccc2c(=O)c(-c3ccccc3)coc2c1`: the z-score in experiment [5] was 0.0143 (inactive); in [3] it was -0.74 (inactive). The mean signal in [2] is 191 (inactive). Also, the log fold change Tl+ flux with F380Y/beta1 is -0.0734 (inactive); with F380Y/beta2Delta, -0.052 (inactive); with F380Y/beta4 it was -0.0682 (inactive); in experiment [4] it was -0.0126 (inactive); in the experiment with R275C it was -0.0788 (inactive); with R275C/beta1 it was -0.122 (active). Moreover, the log fold change Tl+ flux in the experiment with R275C/beta2Delta is -0.0975 (active); with R275C/beta4 it was -0.0145 (inactive); in the experiment with R275C/Slo1WT/beta2, 0.013 (inactive).

As to `c1ccc(-c2ccc(C(c3ccccc3)n3ccnc3)cc2)cc1` (centres undefined), the z-score in [5] was -0.348 (inactive); in [3], -1.87 (inactive) and -2.02 (inactive). In addition, the mean signal in [2] is 204 (inactive). Also, the log fold change Tl+ flux in the experiment on F380Y/beta1 is 0.00744 (inactive); in the experiment with F380Y/beta2Delta it was 0.0145 (inactive); in the experiment on F380Y/beta4 it was 0.00227 (inactive); in experiment [4], 0.0139 (inactive); in the experiment with R275C it was -0.0477 (inactive); in the experiment with R275C/beta1, 0.164 (active). Further, the log fold change Tl+ flux with R275C/beta2Delta is -0.336 (active); with R275C/beta4 it was -0.0228 (inactive); in the experiment on R275C/Slo1WT/beta2 it was -0.0124 (inactive).

In the case of `Cc1cccc(Nc2ccncc2S(=O)(=O)NC(=O)NC(C)C)c1`, in experiment [1], the survival was 8.33 (inactive). Moreover, the z-score in [5] was 0.676 (inactive); in [3], 1.21 (inactive). The mean signal in experiment [2] is 241 (inactive). The log fold change Tl+ flux in the experiment with F380Y/beta1 was 0.0627 (inactive); in the experiment on F380Y/beta2Delta, -0.0041 (inactive); in the experiment on F380Y/beta4, -0.0278 (inactive); in experiment [4], -0.0447 (inactive); in the experiment with R275C, -0.147 (active); in the experiment with R275C/beta1, 0.0246 (inactive). Moreover, the values for the log fold change Tl+ flux in the experiment with R275C/beta2Delta, in the experiment with R275C/beta4 and in the experiment with R275C/Slo1WT/beta2 were 0.0124 (inactive), 0.029 (inactive) and 0.0277 (inactive), respectively.

In the case of `Cc1cccc(Nc2ccccc2C(=O)O)c1C`, the inhibition in experiment [6] was found to be 14.9%. The score in experiment [7] worked out at 0.19. In experiment [8], this compound showed a rescue above control of 14.6. Further, the cytochrome c release ratio in [9] worked out at 1. Further, in experiment [10], the inhibition of aggregation came to 32.9%. In addition, the glutamate uptake change in experiment [11] is -12.3%. In experiment [12], this compound displayed an aggregation suppression score of 0.495. The survival in experiment [1] was 12.2 (inactive). Also, the mean signal in experiment [2] was 235 (inactive). Also, the z-score in experiment [3] was 0.385 (inactive) and 1.06 (inactive). The log fold change Tl+ flux in the experiment with F380Y/beta1 is 0.147 (active); with F380Y/beta2Delta it was 0.111 (active); in the experiment on F380Y/beta4 it was 0.146 (active); in experiment [4], 0.101 (active); in the experiment on R275C, 0.009 (inactive); in the experiment with R275C/beta1 it was 0.182 (active). Further, the log fold change Tl+ flux with R275C/beta2Delta was 0.117 (active); with R275C/beta4 it was 0.0837 (inactive); in the experiment with R275C/Slo1WT/beta2 it was 0.00462 (inactive).

For `C[C@H](CCC(=O)O)[C@H]1CC[C@H]2[C@@H]3C(=O)C[C@@H]4CC(=O)CC[C@]4(C)[C@H]3CC(=O)[C@]12C`, in [5], the z-score was -0.00555 (inactive). Also, the mean signal in experiment [2] was 247 (inactive). Besides, the log fold change Tl+ flux in the experiment on F380Y/beta1 was -0.0273 (inactive); with F380Y/beta2Delta, 0.00244 (inactive); in the experiment on F380Y/beta4 it was -0.0104 (inactive); in experiment [4], -0.0617 (inactive); with R275C, -0.000869 (inactive); in the experiment with R275C/beta1, -0.0193 (inactive). In addition, the log fold change Tl+ flux in the experiment on R275C/beta2Delta is -0.00319 (inactive); in the experiment with R275C/beta4, 0.0134 (inactive); in the experiment on R275C/Slo1WT/beta2 it was -0.0176 (inactive).

As for `CC1=C(C(=O)O)N2C(=O)[C@@H](NC(=O)[C@H](N)c3ccccc3)[C@H]2SC1`, in experiment [1], the survival is 10.4 (inactive). The compound was called inactive in experiment [5]. Further, the mean signal in experiment [2] is 265 (inactive). Moreover, the log fold change Tl+ flux is -0.0395 (inactive) with F380Y/beta1; -0.0767 (inactive) with F380Y/beta2Delta; -0.0677 (inactive) with F380Y/beta4; -0.0298 (inactive) in experiment [4]; -0.0778 (inactive) in the experiment on R275C; -0.0268 (inactive) in the experiment with R275C/beta1. The log fold change Tl+ flux with R275C/beta2Delta is -0.026 (inactive); in the experiment with R275C/beta4 it was -0.0153 (inactive); in the experiment with R275C/Slo1WT/beta2 it was -0.0484 (inactive).

As for `C[C@]12CCC(=O)C=C1CC[C@@H]1[C@@H]2C(=O)C[C@@]2(C)[C@H]1CC[C@]2(O)C(=O)CO`, the survival in experiment [1] is 29.6 (inactive). In addition, the figures for the z-score in experiment [5] and in experiment [3] were 0.291 (inactive) and 0.195 (inactive), respectively. Moreover, the mean signal in experiment [2] is 220 (inactive). Besides, the log fold change Tl+ flux with F380Y/beta1 is -0.034 (inactive); in the experiment on F380Y/beta2Delta, 0.0238 (inactive); in the experiment on F380Y/beta4, -0.00179 (inactive); in experiment [4], 0.0148 (inactive); with R275C, -0.0438 (inactive); in the experiment with R275C/beta1 it was -0.0165 (inactive). Also, the log fold change Tl+ flux with R275C/beta2Delta is -0.0316 (inactive); in the experiment with R275C/beta4, 0.0193 (inactive); in the experiment on R275C/Slo1WT/beta2 it was 0.0155 (inactive).

Regarding `O[C@@H](c1cc(C(F)(F)F)nc2c(C(F)(F)F)cccc12)[C@H]1CCCCN1`, the mean signal in [2] was 213 (inactive). Moreover, the z-score in experiment [3] is -1.5 (inactive). The log fold change Tl+ flux was 0.529 (active) in the experiment on F380Y/beta1; 0.541 (active) in the experiment on F380Y/beta2Delta; 0.648 (active) with F380Y/beta4; 0.167 (active) in experiment [4]; 0.256 (active) with R275C; 0.641 (active) in the experiment on R275C/beta1. The log fold change Tl+ flux is 0.366 (active) with R275C/beta2Delta, 0.803 (active) in the experiment on R275C/beta4 and 0.107 (inactive) with R275C/Slo1WT/beta2.

Consider `Cc1onc(-c2ccccc2)c1-c1ccc(S(N)(=O)=O)cc1`, for which the z-score in experiment [5] is 0.865 (inactive); in experiment [3], -0.505 (inactive). In addition, the mean signal in experiment [2] is 275 (inactive). Further, the log fold change Tl+ flux in the experiment on F380Y/beta1 is 0.0307 (inactive); with F380Y/beta2Delta it was 0.0548 (inactive); in the experiment with F380Y/beta4, 0.0618 (inactive); in experiment [4] it was 0.00659 (inactive); in the experiment on R275C, 0.0179 (inactive); in the experiment with R275C/beta1 it was 0.0767 (inactive). Moreover, the log fold change Tl+ flux with R275C/beta2Delta was 0.0842 (inactive); in the experiment on R275C/beta4 it was 0.0327 (inactive); with R275C/Slo1WT/beta2, -0.0445 (inactive).
